Test results published in PubChem BioAssay AID1030 (National Center for Advancing Translational Sciences (NCATS), 2008).
Among all 220,000 compounds or so, about 16,000 (7.3%) were called active. Not shown: some 25% with an inconclusive outcome. This excerpt belongs to a sample that is enriched for actives. Values without a mark were called inactive. Calls come from the whole dose curve; as a rule, active = well fitted inhibition curve with a large enough effect (not every such curve was filed as active); inconclusive = small, poorly fitted or top-dose-only effect, or another doubt; inactive = no such curve, though single readings can be large or run the other way.

biological target: Aldehyde dehydrogenase 1A1 (Homo sapiens) (UniProt P00352); assay: qHTS Assay for Inhibitors of Aldehyde Dehydrogenase 1 (ALDH1A1); details: Purified ALDH1A1, NADH fluorescence, propionaldehyde substrate; series mostly up to 75.3 µM; activity, negative = inhibition: at the top concentration;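 for activity, negative = inhibition: plate controls were no enzyme wells and a reference inhibitor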
Sequence (P00352 whole entry, looked up): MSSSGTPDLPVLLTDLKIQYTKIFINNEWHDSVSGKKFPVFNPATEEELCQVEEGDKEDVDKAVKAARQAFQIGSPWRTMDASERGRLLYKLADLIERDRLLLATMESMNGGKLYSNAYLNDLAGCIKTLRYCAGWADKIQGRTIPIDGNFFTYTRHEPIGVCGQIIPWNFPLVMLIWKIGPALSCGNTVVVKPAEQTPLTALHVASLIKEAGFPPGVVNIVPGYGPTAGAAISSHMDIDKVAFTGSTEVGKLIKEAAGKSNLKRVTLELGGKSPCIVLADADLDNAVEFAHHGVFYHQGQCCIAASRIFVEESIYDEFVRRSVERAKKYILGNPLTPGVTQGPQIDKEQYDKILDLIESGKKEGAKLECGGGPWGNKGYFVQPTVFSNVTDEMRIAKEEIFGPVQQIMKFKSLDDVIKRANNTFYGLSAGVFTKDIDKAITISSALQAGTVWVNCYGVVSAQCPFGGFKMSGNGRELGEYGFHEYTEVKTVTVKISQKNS
Potency is the fitted concentration of half-maximal effect.

In order of rising “activity, negative = inhibition” value:
1. CCCCOC(=O)c1[nH]c(C)c(C(=O)OC)c1C  -76%
2. O=C(O)c1ccc2c3c(cccc13)C(=O)N(OS(=O)(=O)c1ccccc1)C2=O  -18.5%
3. CCC(=O)NCc1cc(-c2nn(C)c(=O)c3ccccc23)ccc1OC  -15.6%
4. O=C(COC(=O)Cn1cnc2ccccc2c1=O)NCc1ccccc1Cl  -14.8%
5. O=C(N/N=C/c1ccc([N+](=O)[O-])cc1)C(=O)N1CCCC1  -13.2%
6. CCCCc1ccc(NC(=S)NCCCN2CCOCC2)cc1  -12.3%
7. C=CCN1C2CCCC1CC(NC(=S)Nc1cccc(OC)c1)C2 (stereo not given)  -11.8%
8. COc1ccc(C(=O)NNC(=O)c2cnccn2)cc1[N+](=O)[O-]  -11.7%
9. CC1CN(C2CCCCC2)c2nc3c(c(=O)n(C)c(=O)n3C)n2C1 (stereo not given)  -10.7%
10. O=C(c1cc(-c2ccccc2O)on1)N1CCCC1  -10.4%
11. C/C=N/NC(=O)CCCC(=O)N/N=C/C  -8.73%
12. COC(=O)c1cc(C(=O)CSc2nc(C)cc(C)n2)ccc1O  -7.96%
13. CCOC(=O)N1CCN(C(=O)Cn2cnc3ccccc3c2=O)CC1  -6.76%
14. NC1CCN(O)C1=O (stereo not given)  -6.54%
15. COc1ccc(C(CCNCc2ccccc2F)c2ccc(F)cc2)cc1 (stereo not given)  -5.1%
16. O=C(NCC1COc2ccccc2O1)C1(c2ccccc2)CCCC1 (stereo not given)  -5.04%
17. COc1ccc(C)cc1NC(=O)CCS(=O)(=O)c1cccc2nonc12  -4.87%
18. Cc1cccc(C2=N/C(=C/c3cccs3)C(=O)O2)c1  -4.31%
19. Fc1cccc(Cc2noc(CN3CCN(c4cnccn4)CC3)n2)c1  -4.08%
20. Cc1cc(NC(=O)CCC2COc3ccccc3O2)no1 (stereo not given)  -3.2%
21. Cc1ccccc1C1=N/C(=C/c2cccnc2)C(=O)O1  -2.62%
22. COc1ccc2c(c1)CCc1c(C(=O)Nc3c(C)n(C)n(-c4ccccc4)c3=O)noc1-2  -2.21%
23. COCCN(C(=S)Nc1ccccc1OC)C1CCN(C(C)C)CC1  -1.56%
24. O=C(CN1C(=O)NC2(CCCCCC2)C1=O)NCc1cccs1  -0.321%
25. CC1CCCCC1NC(=O)C1CCCN1S(=O)(=O)c1cccc2nsnc12 (stereo not given)  0.711%
26. O=C(O)c1ccc2c(c1)C(=O)N(NC(=O)c1ccc(O)cc1)C2=O  1.02%
27. CCOCCCN(C(=O)Cn1nnc(-c2ccc(OC)c(OC)c2)n1)C(CC)C(=O)NC1CCCC1 (stereo not given)  1.58%
28. O=C(OCc1cc(Cl)ccc1OC(F)F)c1cccnc1  2.42%
29. COCc1cc(C(C)=O)ccc1OC  2.62%
30. CN1CCN(c2nc(Nc3ccc(O)cc3)nc3ccccc23)CC1  3.31%
31. Cc1cccc(C(=O)OC(C)CN2CCN(C)CC2)c1 (stereo not given)  3.82%
32. CCOC(=O)c1c(C)[nH]c2c1-c1ccccc1C(=O)C2=O  4.42%
33. Cc1ccc(C(=O)N2CCN(S(=O)(=O)N3CCOCC3)CC2)cc1  4.89%
34. C/C(=N\NC(=O)OC(C)(C)C)c1ccc[nH]1  5.62%
35. CCOCCCNC(=S)N1CCC(NC(=O)C2CCCCC2)CC1  6.18%
36. O=C(NNC(=O)c1ccc(Cl)cc1Cl)c1cccs1  7.06%
37. COC(=O)C1=C(C)N(C)C(=S)NC1c1ccccc1 (stereo not given)  7.15%
38. O=C(CN1C(=O)NC2(CCCCCC2)C1=O)NC1CC1  8.47%
39. CC1(C)CC(N(Cc2ccccc2)C(=O)Cc2ccccc2)CCO1 (stereo not given)  8.75%
40. Cc1ccccc1NC(=O)NC1(C(=O)N2CCCC2)CCCCC1  9.14%
41. COc1ccc(-c2nn(-c3ccccc3)cc2/C=C\C(=O)N2CCOCC2)cc1[N+](=O)[O-]  10.2%
42. Cc1noc(C)c1COc1cccc(C(=O)Nc2cccnc2)c1  12.2%
43. S=C(NCCCc1cnc[nH]1)NCCCN(Cc1ccc(Cl)c(Cl)c1)c1ccc(Br)cn1  16.4%

With `COc1ccc(C(=O)CSc2nc(C)cc(C)n2)cc1[N+](=O)[O-]` the Potency was 2.24 µM (active).
With `Cc1cc(C(=O)CCl)c(C)n1CC1COc2ccccc2O1` (stereo not given) the Potency was 0.251 µM (active).
`CCOC(=O)c1c(C)[nH]c(C2=NNC(=NC(C)COC)SC2)c1C` (stereo not given) was tested, and the Potency was 10 µM (active).
`COc1ccc(N2CC(C)Cn3c2nc2c3c(=O)n(Cc3ccccc3F)c(=O)n2C)c(OC)c1` (stereo not given) was tested, and the Potency was 17.8 µM (active).
For `COc1ccc2c(c1)CCc1c(C(=O)N3CCCC3)noc1-2`, the Potency was 10 µM (active).
`O=C1CN(C(=O)CN2C(=O)NC3(CCCCC3)C2=O)c2ccccc2N1` was tested, and the Potency was 15.8 µM (active).
With `COc1ccc(C(C)=O)cc1COC(=O)Cn1cnc2ccccc2c1=O` the Potency was 20 µM (active).
In the case of `CCOc1ccc(C(C)=O)cc1COC(=O)c1cnc(Cl)c(Cl)c1`, the Potency is reported as 0.708 µM (active).
With `Cc1ccc(C2=N/C(=C\c3ccc(OS(=O)(=O)c4ccc(C)cc4)cc3)C(=O)O2)cc1` the Potency was 25.1 µM (active).
With `CC1CCCCC1NC(=O)CCS(=O)(=O)c1cccc2nonc12` (stereo not given) the Potency was 10 µM (active).
For `COC(=O)C1=C(C)N(C)C(=O)NC1c1ccc([N+](=O)[O-])o1` (stereo not given), the Potency was 25.1 µM (active).

`CCN1C(=O)N[C@@H](c2ccccc2)C(C(=O)OC)=C1C` showed an activity, negative = inhibition of 17.9% [at 13.5 µM].
